# Test results: PubChem BioAssay (NCATS)
# Records with an inconclusive call do not appear. Entries that show only a call come without a potency. Active and inactive are the calls of the source. Unless noted, calls follow the shape of the full dose curve. Bridge positions count the residues as written; N and C are the ends. Square brackets hold non-standard residues; d marks the D form. Peptide text beside a SMILES is read from it. dPhe(4-Cl) = N[C@H](Cc1ccc(Cl)cc1)C(=O)O; d2Nal = N[C@H](Cc1ccc2ccccc2c1)C(=O)O; dCit = NC(=O)NCCC[C@@H](N)C(=O)O; d3Pal = N[C@H](Cc1cccnc1)C(=O)O
# Assays:
# [1] = Primary qHTS for Huh7 cytotoxicity: counterscreen for inhibitors of MERS-S pseudotyped particle cell entry (AID 1479147); conditions: cell viability read-out; series mostly up to 57.1 µM
# [2] = Primary qHTS for inhibitors of MERS-S pseudo-typed particle cell entry (AID 1479149); conditions: MERS-S pseudotyped particle entry, luciferase; series mostly up to 57.1 µM; also: nearly all actives have a fitted effect of over 60% in size
# [3] = Primary qHTS for Vero E6 cytotoxicity: counterscreen for inhibitors of SARS-S pseudo-typed particle cell entry (AID 1479150); conditions: cell viability; series mostly up to 57.1 µM
# [4] = Cytotoxicity counterscreen for inhibitors of SARS-CoV-2 cell entry (AID 1645845); conditions: cell viability (SARS-CoV-2 entry assay cells); series mostly up to 57.1 µM; also: nearly all actives have a fitted effect of over 50% in size
# Outline: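 48 h compound treatment (after 1 h preincubation), HEK293-ACE2 cells, 37 C/5% CO2; ATP luminescence endpoint; normalized to cell wells and media blanks.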
# [5] = Primary qHTS to identify inhibitors of SARS-CoV-2 cell entry (AID 1645846); conditions: SARS-CoV-2 pseudovirus cell entry assay, luminescence; also: nearly all actives have a fitted effect of over 45% in size; also: potency is read from the fitted curve at half-maximal effect
# Outline: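 Data are normalized to wells receiving SARS-CoV-2-S pseudoparticles and those given bald particles. Entry signal was luciferase luminescence in stable hACE2 Expi293F cells, 48 hr post-infection, after 1 hr compound pretreatment.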
# [6] = molecular target: Glutathione peroxidase 1 (Homo sapiens) (UniProt P07203); assay: Primary qHTS Assay for Inhibitors of Recombinant Selenoprotein Glutathione Peroxidase 1 (GPX1) (AID 1845191; active = well fitted inhibition curve with a large enough effect; also: nearly all actives have a fitted effect of over 65% in size); conditions: recombinant GPX1, GR-coupled NADPH fluorescence, 15 min; series mostly up to 48.8 µM
# Chain of Glutathione peroxidase 1 (Homo sapiens) (P07203 whole entry, looked up): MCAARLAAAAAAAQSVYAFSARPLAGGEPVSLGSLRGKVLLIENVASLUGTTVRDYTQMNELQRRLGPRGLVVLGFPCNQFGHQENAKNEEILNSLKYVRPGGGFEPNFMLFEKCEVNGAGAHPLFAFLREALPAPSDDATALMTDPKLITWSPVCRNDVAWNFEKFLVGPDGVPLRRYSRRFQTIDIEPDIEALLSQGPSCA
# Outline: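 10 nM GPX1 + cpd, 30 min RT; start w/ 1 mM GSH, 0.5 mM cumene hydroperoxide, 0.5 mM NADPH, 100 nM GR, 0.01% BSA; buffer 50 mM Tris-HCl pH 7.5, 2 mM EDTA, 150 mM NaCl; Fl 340/450, 0 & 15 min.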
# [7] = molecular target: Phospholipid hydroperoxide glutathione peroxidase GPX4 (Homo sapiens) (UniProt P36969); assay: Primary qHTS Assay for Inhibitors of Recombinant Selenoprotein Glutathione Peroxidase 4 (GPX4) (AID 1845192; active = well fitted inhibition curve with a large enough effect; also: nearly all actives have a fitted effect of over 65% in size); conditions: recombinant GPX4, GR-coupled NADPH fluorescence, 15 min; series mostly up to 50 µM
# Chain of Phospholipid hydroperoxide glutathione peroxidase GPX4 (Homo sapiens) (P36969 whole entry, looked up): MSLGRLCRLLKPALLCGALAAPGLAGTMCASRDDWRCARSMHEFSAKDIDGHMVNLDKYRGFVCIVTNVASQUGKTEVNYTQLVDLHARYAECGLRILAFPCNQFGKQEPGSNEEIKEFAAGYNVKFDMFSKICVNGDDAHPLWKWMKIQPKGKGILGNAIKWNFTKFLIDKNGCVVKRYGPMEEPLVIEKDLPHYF
# Outline: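 NADPH consumption, followed by fluorescence at 340/450 nm between 0 and 15 min, reports GPX4 activity via coupled glutathione reductase (100 nM). Enzyme 200 nM was pre-exposed to compound 30 min; 0.5 mM cumene hydroperoxide and 1 mM GSH served as substrates.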
# [8] = VSVG counterscreen qHTS to identify inhibitors of SARS-CoV-2 cell entry (AID 1645847); conditions: VSV-G pseudotyped particle entry, luciferase; series mostly up to 57.2 µM; also: potency is read from the fitted curve at half-maximal effect; nearly all actives have a fitted effect of over 65% in size
# Outline: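 Counterscreen using VSV-G (not spike) pseudotyped MLV particles on ACE2-expressing Expi293F cells after 1 h compound preincubation; infection ran 48 h at 37 °C. Data normalized to VSV-G PP and bald-PP wells.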
# [9] = activity change, negative = inhibition: at 57.1 µM (top of the series) unless noted, outcome: at 57.1 µM (top of the series) unless noted
compound,measurement,setting,value
C[C@H]1CNCCCN1S(=O)(=O)c1cccc2cncc(F)c12,Potency,[1],inactive
same,Potency,[2],inactive
same,Potency,[3],inactive
same,Potency,[4],inactive
same,"activity change, negative = inhibition",[5]; at 27.1 µM (top of the series),-27.6%
same,"activity change, negative = inhibition",[5]; at 57.1 µM (top of the series),-12.6%
N=C1CCCN1Cc1[nH]c(=O)[nH]c(=O)c1Cl,Potency,[1],inactive
same,Potency,[2],inactive
same,Potency,[3],inactive
same,Potency,[4],inactive
same,"activity change, negative = inhibition",[5]; [9],-1.38%
CCC[C@@H]1C[C@@H](C(=O)N[C@@H](C2O[C@H](SC)[C@H](O)[C@@H](O)[C@H]2O)[C@H](C)Cl)N(C)C1 (stereo partly specified),Potency,[1],inactive
same,Potency,[2],inactive
same,Potency,[3],inactive
same,Potency,[4],inactive
same,Potency,[5]; [9],inactive
CN1C(=O)C[C@@H](C(=O)N[C@@H](Cc2cnc[nH]2)C(=O)N2CCC[C@H]2C(N)=O)NC1=O,Potency,[1],inactive
same,Potency,[2],inactive
same,Potency,[3],inactive
same,Potency,[4],inactive
same,"activity change, negative = inhibition",[5]; [9],-23.8%
CN1CC(O)c2cc(N=NC(=N)N)c(O)cc21 (stereo unspecified),Potency,[1],inactive
same,Potency,[2],inactive
same,Potency,[3],inactive
same,Potency,[4],inactive
same,"activity change, negative = inhibition",[5]; [9],-23.2%
Cc1cccc(C)c1N(CCCc1cccnc1)C(=O)C(C)N (stereo unspecified),Potency,[1],inactive
same,Potency,[2],inactive
same,Potency,[3],inactive
same,Potency,[4],inactive
same,"activity change, negative = inhibition",[5]; [9],-18.9%
CC1(C)C[C@H]1C(=O)N/C(=C\CCCCSC[C@@H](N)C(=O)O)C(=O)O,Potency,[1],inactive
same,Potency,[2],inactive
same,Potency,[3],inactive
same,Potency,[4],inactive
same,"activity change, negative = inhibition",[5]; [9],-28.6%
CCCCCCO[C@@H](C)c1cccc(-c2csc(NC(=O)c3cc(Cl)c(/C=C(\C)C(=O)O)c(Cl)c3)n2)c1OC,Potency,[1],inactive
same,Potency,[2],inactive
same,Potency,[3],inactive
same,Potency,[4],inactive
same,"activity change, negative = inhibition",[5]; [9],-33.5%
O=C(O)c1cc(=O)c2c3nc4ccccc4oc-3cc(=O)c2[nH]1,Potency,[1],inactive
same,Potency,[2],inactive
same,Potency,[3],inactive
same,Potency,[4],inactive
same,"activity change, negative = inhibition",[5]; [9],-16.2%
CCC(=O)O[C@H]1CC[C@H]2[C@@H]3CC[C@H]4CC(=O)[C@H](C)C[C@]4(C)[C@H]3CC[C@]12C,Potency,[1],inactive
same,Potency,[2],inactive
same,Potency,[3],inactive
same,Potency,[4],inactive
same,"activity change, negative = inhibition",[5]; [9],-28.3%
same,Potency,[6],inactive
C[C@]12C=CC(=O)C=C1CC[C@@H]1[C@@H]2[C@@H](O)C[C@@]2(C)[C@H]1CC[C@]2(O)C(=O)COP(=O)(O)O,"activity change, negative = cytotoxicity",[1],-13.3% [at 11.4 µM] (inactive)
same,"activity change, negative = inhibition",[2],-22% [at 11.4 µM] (inactive)
same,"activity change, negative = cytotoxicity",[3],-2.88% [at 11.4 µM] (inactive)
same,"activity change, negative = cytotoxicity",[4],-0.915% [at 11.3 µM] (inactive)
same,"activity change, negative = inhibition",[5]; [9],-19.2% [at 11.3 µM]
CCC(c1ccccc1)c1noc(CCN(CC)CC)n1 (stereo unspecified),Potency,[1],inactive
same,Potency,[2],inactive
same,Potency,[3],inactive
same,Potency,[4],inactive
same,"activity change, negative = inhibition",[5]; [9],-15.7%
O=C1CCC(=O)N1CO,Potency,[1],inactive
same,Potency,[2],inactive
same,Potency,[3],inactive
same,Potency,[4],inactive
same,Potency,[5]; [9],inactive
CC(=O)N[C@H](Cc1ccc2ccccc2c1)C(=O)N[C@H](Cc1ccc(Cl)cc1)C(=O)N[C@H](Cc1cccnc1)C(=O)N[C@@H](CO)C(=O)N[C@@H](Cc1ccc(O)cc1)C(=O)N[C@H](CCCNC(N)=O)C(=O)N[C@@H](CC(C)C)C(=O)N[C@@H](CCCN=C(N)N)C(=O)N1CCC[C@H]1C(=O)N[C@H](C)C(N)=O (Ac-[d2Nal][dPhe(4-Cl)][d3Pal]SY[dCit]LRP[dA]-NH2),Potency,[1],inactive
same,Potency,[2],inactive
same,Potency,[3],inactive
same,Potency,[4],inactive
same,"activity change, negative = inhibition",[5]; [9],-10.8% [at 27.1 µM]
"C[C@@H]1NC(=O)[C@@H]2CCCN2C(=O)[C@H](CC(N)=O)NC(=O)[C@@H]2CSSC[C@H](N)C(=O)N[C@H]3CSSC[C@H](NC1=O)C(=O)N[C@@H]([C@@H](C)O)C(=O)NCC(=O)N[C@H](C(=O)N[C@@H](Cc1ccc(O)cc1)C(=O)O)CSSC[C@H](NC(=O)[C@H](Cc1ccc(O)cc1)NC(=O)[C@H](CCC(=O)O)NC3=O)C(=O)N2 (H-CCEYCCNPACTGCY-OH; disulfide 1-6, 2-10, 5-13)",Potency,[1],inactive
same,Potency,[2],inactive
same,Potency,[3],inactive
same,Potency,[4],inactive
same,"activity change, negative = inhibition",[5]; [9],-24.4% [at 27.1 µM]
CCCCCCCCCCC(=O)O[C@H]1CC[C@H]2[C@@H]3CCC4=CC(=O)CC[C@]4(C)[C@H]3CC[C@]12C,Potency,[1],inactive
same,Potency,[2],inactive
same,Potency,[3],inactive
same,Potency,[4],inactive
same,Potency,[5]; [9],inactive
same,Potency,[6],inactive
same,Potency,[7],inactive
CC(C)N=c1cc2n(-c3ccc(Cl)cc3)c3ccccc3nc-2cc1Nc1ccc(Cl)cc1,Potency,[1],inactive
same,Potency,[2],inactive
same,Potency,[3],inactive
same,Potency,[4],inactive
same,"activity change, negative = inhibition",[5]; [9],-33.7%
CC(C)(C)NCC(O)c1ccc(O)c(CO)n1 (stereo unspecified),Potency,[1],inactive
same,Potency,[2],inactive
same,Potency,[3],inactive
same,Potency,[4],inactive
same,Potency,[5]; [9],inactive
C/C(=C\c1csc(C)n1)[C@@H]1C[C@@H]2O[C@]2(C)CCC[C@H](C)[C@H](O)[C@@H](C)C(=O)C(C)(C)[C@@H](O)CC(=O)N1,Potency,[1],inactive
same,Potency,[2],inactive
same,Potency,[3],inactive
same,Potency,[4],inactive
same,Potency,[5]; [9],2820 nM (active)
same,Potency,[8],152 nM (active)
CCCCC(CC)COc1ccc(-c2nc(-c3ccc(OC)cc3)nc(-c3ccc(OCC(CC)CCCC)cc3O)n2)c(O)c1 (stereo unspecified),"activity change, negative = cytotoxicity",[1],-14.4% [at 5.34 µM] (inactive)
same,"activity change, negative = inhibition",[2],-1.24% [at 5.34 µM] (inactive)
same,"activity change, negative = cytotoxicity",[3],-1.62% [at 5.34 µM] (inactive)
same,"activity change, negative = cytotoxicity",[4],-8.22% [at 5.25 µM] (inactive)
same,outcome,[5]; [9],inactive [at 5.25 µM]
CCCCCCCCCC(=O)OC1CC[C@H]2[C@@H]3CCC4=CC(=O)CC[C@@H]4[C@H]3CC[C@]12C (stereo partly specified),Potency,[1],inactive
same,Potency,[2],inactive
same,Potency,[3],inactive
same,Potency,[4],inactive
same,"activity change, negative = inhibition",[5]; [9],0.678%
same,Potency,[6],inactive
O=C(O)c1cc2ccccc2c(Cc2c(O)c(C(=O)O)cc3ccccc23)c1O,Potency,[1],inactive
same,Potency,[2],inactive
same,Potency,[3],inactive
same,Potency,[4],inactive
same,Potency,[5]; [9],inactive
FCOC(C(F)(F)F)C(F)(F)F,Potency,[1],inactive
same,Potency,[2],inactive
same,Potency,[3],inactive
same,Potency,[4],inactive
same,"activity change, negative = inhibition",[5]; [9],-16%
O=C1N=C(N2CCOCC2)CN1c1ccc(Cl)cc1,Potency,[1],inactive
same,Potency,[2],inactive
same,Potency,[3],inactive
same,Potency,[4],inactive
same,"activity change, negative = inhibition",[5]; [9],-29.2%
